# From the supplement of paper PMC10037445
# Over roughly 2,900 compounds, “IRF Lucia reporter activity, fold change vs agonist alone” has its median near 0.9; the highest 2% begin near 2.8. The full list was thinned out, with the highest values kept by preference.
# Columns and labels:
# RAW-Dual [1] = experiment: IRF Lucia reporter activity, fold change vs agonist alone; higher = enhanced IRF activity; settings: library stock concentration (final ~1000-fold dilution): 10 mM, agonist: MPLA (TLR4) […]
# In short: (§1)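 RAW-Dual macrophages were seeded in DMEM at 50,000 cells/well in 384-well plates, given 50 nL of library stock by pin tool, and given a PRR agonist 1 h later. Plates were held at 37 °C, 5% CO2 for 20 hours, after which supernatant was read for IRF by QuantiLuc luminescence and for NF-κB by QuantiBlue absorbance at 620 nm. Reporter activity is expressed as fold change over wells that received agonist alone. A well was called cytotoxic when IncuCyte confluency fell below 70% of agonist controls in both mask sets.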
# RAW-Dual [2] = experiment: IRF Lucia reporter activity, fold change vs agonist alone; cytotoxicity flag (confluency mask): not cytotoxic; higher = enhanced IRF activity; settings: library stock concentration (final ~1000-fold dilution): 10 mM
# In short: as §1
# RAW-Dual [3] = experiment: IRF Lucia reporter activity, fold change vs agonist alone; cytotoxicity flag (confluency mask): cytotoxic (confluency <70% of control); higher = enhanced IRF activity; settings: library stock concentration (final ~1000-fold dilution): 10 mM
# In short: as §1
# [4] = cytotoxicity flag (confluency mask): not cytotoxic
# [5] = agonist: 3'3'-cGAMP (STING) 10 ug/mL
compound,measurement,setting,value
CCC(C)C(NC(=O)C(C(C)CC)N(C)C(C)=O)C(=O)NC(=O)C(NC(CC(C)C)C(=O)C1(C)CO1)C(C)O (stereo not drawn),IRF Lucia reporter activity,RAW-Dual [1]; [4],2.09
same,IRF Lucia reporter activity,RAW-Dual [2]; [5],1.55
same,IRF Lucia reporter activity,RAW-Dual [2]; agonist: LPS (TLR4) 0.1 ug/mL,4.46
COc1cc2c(cc1OC)C(Cc1ccc(O)c(Oc3cc4c(cc3OC)CCN(C)C4Cc3ccc(O)cc3)c1)N(C)CC2.[O-][Cl+3]([O-])([O-])O (stereo not drawn),IRF Lucia reporter activity,RAW-Dual [2]; [5],0.0548
same,IRF Lucia reporter activity,RAW-Dual [2]; agonist: LPS (TLR4) 0.1 ug/mL,0.74
Cc1sc2c(c1C)C(c1ccc(Cl)cc1)=NC(CC(=O)OC(C)(C)C)c1nnc(C)n1-2 (stereo not drawn),IRF Lucia reporter activity,RAW-Dual [1]; cytotoxicity flag (confluency mask): cytotoxic (confluency <70% of control),0.122
same,IRF Lucia reporter activity,RAW-Dual [3]; [5],0.193
same,IRF Lucia reporter activity,RAW-Dual [3]; agonist: LPS (TLR4) 0.1 ug/mL,0.185
CC(C)c1ccc2c(c1O)CCC1C3=C(CCC21C)C(=O)OC3 (stereo not drawn),IRF Lucia reporter activity,RAW-Dual [2]; [5],0.917
same,IRF Lucia reporter activity,RAW-Dual [2]; agonist: LPS (TLR4) 0.1 ug/mL,1.25
CCC12C=CCN3CCC4(c5ccc(OC)cc5N(C)C4C(O)(C(=O)OC)C1OC(C)=O)C32 (stereo not drawn),IRF Lucia reporter activity,RAW-Dual [1]; [4],1.06
same,IRF Lucia reporter activity,RAW-Dual [2]; [5],0.891
same,IRF Lucia reporter activity,RAW-Dual [2]; agonist: LPS (TLR4) 0.1 ug/mL,1.25
